Laboratory results from PubChem BioAssay (NCATS).
Results filed as inconclusive are left out. Values without a mark were called inactive. Active and inactive are the calls of the source. The call rests on the fitted dose curve; in most records, active means well fitted cell-killing curve with a large enough effect; inconclusive means small, poorly fitted or top-dose-only effect, or effect the other way; inactive means flat fitted curve, though single readings scatter.

Each compound was assayed on CAOV3 (assay: Primary qHTS to identify gynecologic anti-cancer compounds using libraries of approved drugs and bioactive compounds (AID 1345084; further: nearly all actives have a fitted effect of over 55% in size)). Settings: Gynecologic cancer cell panel viability, ATPlite luminescence, 48 h; series mostly up to 57.5 µM; activity change, negative = cytotoxicity: at the top concentration.
Description: National Center for Advancing Translational Sciences [NCATS] Assay Overview: Chemotherapeutic drug responses vary from cancer to cancer and from patient to patient. These variations could be caused by a number of factors including patient genomic background, tumor mutations, tumor heterogeneity, and aspects of drug treatment. Chemotherapeutic drug resistance is also a common issue and can lead to ineffective treatment and patient death. Here we have profiled the cell killing effects of thousands of compounds to characterize the responses in three gynecological cancers, identify cancer-selective compounds, and understand the diversity of responses to these compounds from pan-cancer suppressors to single cell line selective compounds. In this assay, we screened a 7,914 compound drug library that included approved drug and bioactive compounds in six ovarian, three cervical, and […] placental cancer cell lines using the ATPlite assay for cell viability. […] The cervical cancer cell lines included HeLa, Ca Ski, and C-33 A. The placental cancer cell lines included JEG-3. HEK 293T cells were used as the control cell line to determine the selectivity index. ATPlite is a luminescence based assay reliant on the conversion of a luciferase substrate to light in the presence of ATP. As a cytotoxic compound will suppress growth and decrease the number of cells, the concentration of ATP will decrease, and less light signal will be detected in the well.
Assay Protocol Summary: 1,000 cells in 4 uL of media were dispensed into white, solid bottom 1536-well plates using a Multidrop Combi (Thermo Scientific). The Assay plates were incubated for 16 hours at 37 C with 5% CO2 in assay plates, followed by the addition of 23 nL of DMSO or drug dissolved in DMSO. Each compound was assayed in five concentrations (0.092, 0.46, 2.3, 11.5, and 57.5 uM), using the automated Wako 1536 Pin Tool workstation and incubated at 37 C with 5% CO2 48 hours. 4 uL of ATPlite, the ATP monitoring reagent, was then added to the each well of the assay plates using the Multidrop Combi reagent dispenser followed by incubation for 15 minutes at room temperature. The resulting luminescence was measured using the ViewLux plate reader.
On the % scale 0 is the no-effect control and ±100 the full control effect; potency means the concentration at half of the fitted maximal effect.

Compound | activity change, negative = cytotoxicity | Potency
Cc1cn(-c2cc(NC(=O)c3ccc(C)c(Nc4nccc(-c5cccnc5)n4)c3)cc(C(F)(F)F)c2)cn1 | -3.2% | 
CC(C)c1noc(N2CCC(COc3ccc(-c4ccc(S(C)(=O)=O)cc4)nc3)CC2)n1 | -4.74% | 
CCCn1c(=O)c2[nH]c(-c3cnn(Cc4cccc(C(F)(F)F)c4)c3)nc2n(CC)c1=O | 12.2% | 
CNC(=O)c1ccc(-c2cnc3ncc(Cc4ccc5ncccc5c4)n3n2)cc1F | 15.7% | 
Fc1cc(-c2cccc3ncc(-c4cnn(C5CCNCC5)c4)nc23)cc(F)c1CN1CCOCC1 |  | 31.6 µM (active)
OCc1ccc(-c2ccc(-c3ccc(CO)s3)o2)s1 |  | 0.199 µM (active)
Cc1cc(Nc2cc(CN3CCOCC3)c3nc(C)c(Cc4ccc(Cl)cc4F)n3n2)n[nH]1 | -8.39% | 
C#Cc1cccc(Nc2ncnc3cc(OC)c(OCCCCCCC(=O)NO)cc23)c1 |  | 7.94 µM (active)
C=CC(=O)Nc1cccc(Oc2nc(Nc3ccc(N4CCN(C)CC4)cc3)ncc2Cl)c1 |  | 7.94 µM (active)
CCCCOc1c(C(=O)c2c(F)cc(C)cc2F)cnc2n[nH]cc12 | 3.37% | 
O=C1CCC[C@@H]2[C@H]3CCC[N+]4([O-])CCC[C@@H](CN12)[C@@H]34 (stereo not given in full) | 10.2% | 
Cn1c(CNc2ccc(C(=N)N)cc2)nc2cc(C(=O)N(CCC(=O)O)c3ccccn3)ccc21 | 18.6% | 
Cc1coc2c1C(=O)C(=O)c1c-2ccc2c1CCCC2(C)C | -10.6% | 
CCc1cc2c(cc1N1CCC(N3CCOCC3)CC1)C(C)(C)c1[nH]c3cc(C#N)ccc3c1C2=O | 7.73% [at 25.3 µM] | 
Nc1ccccc1NC(=O)c1ccc(CNC(=O)OCc2cccnc2)cc1 | -2.13% | 
Cn1c(=O)n(-c2ccc(C(C)(C)C#N)cc2)c2c3cc(-c4cnc5ccccc5c4)ccc3ncc21 |  | 0.562 µM (active)
COc1ccc2c(c1)CC[C@@H](CN(C)CC(=O)O)[C@H]2c1ccccc1 | 7.27% | 
COc1cc(Nc2ncc(F)c(Nc3ccc4c(n3)N(COP(=O)(O)O)C(=O)C(C)(C)O4)n2)cc(OC)c1OC |  | 11.2 µM (active)
COC(=O)Nc1nc2ccc(C(=O)c3ccc(F)cc3)cc2[nH]1 | -25.6% | 
Nc1nc(NCCNc2ncc(-n3ccnc3)c(-c3ccc(Cl)cc3Cl)n2)ccc1[N+](=O)[O-] | -3.13% | 

Compound | activity change, negative = cytotoxicity | Potency
COc1cc2c(NC3CCN(C(C)C)CC3)nc(C3CCCCC3)nc2cc1OCCCN1CCCC1 |  | 6.31 µM (active)
Cc1cn2cc(C(=O)N(C)CCO)cc(N[C@@H]3CCOc4cccc(C)c43)c2n1 | 1.55% | 
Cc1cnc(-c2cnc(NCCNc3ccc(C#N)cn3)nc2-c2ccc(Cl)cc2Cl)[nH]1 | -15.8% | 
O=C(Nc1cc(C(F)(F)F)cc(C(F)(F)F)c1)c1cc(Cl)ccc1O |  | 8.91 µM (active)
CS(=O)(=O)N1CCN(Cc2cc3nc(-c4cccc5[nH]ncc45)nc(N4CCOCC4)c3s2)CC1 | -42.5% | 
CC(C)c1cc(-c2n[nH]c(=O)n2-c2ccc3c(ccn3C)c2)c(O)cc1O | -43.5% | 
COc1ccc(C(=O)CC2(O)C(=O)Nc3c(Cl)ccc(Cl)c32)cc1 (stereo not given) | -24.2% | 
C=CCn1c(=O)c2cnc(Nc3ccc(N4CCN(C)CC4)cc3)nc2n1-c1cccc(C(C)(C)O)n1 |  | 3.55 µM (active)
CN(C)c1nc(Cc2ccc(NC(=O)c3ccc4ccccc4c3)cc2)nc(Cl)c1CC(=O)O | 2.81% | 
COc1ccc(-c2cc3c(C)nc(N)nc3n(C3CCC(OCCO)CC3)c2=O)cn1 (stereo not given) |  | 1 µM (active)
NC1(Cc2ccc(Cl)cc2)CCN(c2ncnc3[nH]ccc23)CC1 | -1.47% | 
Cc1c(Cn2c(C)nc3c(C(=O)O)cc(N4CCOCC4)cc32)cccc1C(F)(F)F | -16% | 
Cc1cc(Nc2ncnc3ccc(-c4ccc(CNCCS(C)(=O)=O)o4)cc23)ccc1Oc1ccn2ncnc2c1 | -11.9% | 
COc1cc2c(cc1-c1c(C)noc1C)ncc1[nH]c(=O)n([C@H](C)c3ccccn3)c12 | -27.9% | 
CC[C@@]1(O)C(=O)OCc2c1cc1n(c2=O)Cc2cc3cc(O)ccc3nc2-1 |  | 0.355 µM (active)
COc1ccc2c(OCc3nnc4ccc(-c5ccccc5)nn34)ccnc2c1 | 12.8% | 
CCNC(=O)Nc1ccc2ncc(Nc3ccc(C)cc3)nc2n1 | 28.8% | 
CCOc1ccccc1OCCNC(C)Cc1ccc(OC)c(S(N)(=O)=O)c1 (stereo not given) | -1.04% | 
O=C(O)CCCc1c[nH]c2ccccc12 | 8.67% | 
O=C(c1cncc(Br)c1)N1CCC(N2CCCC2)CC1 | 8.59% | 
